# According to PubChem BioAssay (NCATS):
# Inconclusive results are not listed. Entries that show only a call come without a potency. Activity calls are given as the source filed them. Calls come from the whole dose curve; as a rule, active = well fitted curve in the direction sought with a large enough effect; inconclusive = small, poorly fitted or top-dose-only effect, or another doubt; inactive = no such curve, though single readings can be large; an effect the other way counts as inactive or inconclusive.
# Biological target: Rap guanine nucleotide exchange factor 4 (Homo sapiens) (UniProt Q8WZA2)
# Assay: Confirmatory qHTS for agonist of cAMP-regulated guanine nucleotide exchange factor 4 (EPAC2) (AID 1645884);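 note: nucleotide exchange releases bodipy-GDP from Rap1 and this lowers its fluorescence; nearly all actives have a fitted effect of over 65% in size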
# Details: EPAC2 GEF activity, Rap1B-BODIPY-GDP fluorescence; series mostly up to 154 µM
# Rap guanine nucleotide exchange factor 4 (Homo sapiens), sequence (Q8WZA2 whole entry, looked up): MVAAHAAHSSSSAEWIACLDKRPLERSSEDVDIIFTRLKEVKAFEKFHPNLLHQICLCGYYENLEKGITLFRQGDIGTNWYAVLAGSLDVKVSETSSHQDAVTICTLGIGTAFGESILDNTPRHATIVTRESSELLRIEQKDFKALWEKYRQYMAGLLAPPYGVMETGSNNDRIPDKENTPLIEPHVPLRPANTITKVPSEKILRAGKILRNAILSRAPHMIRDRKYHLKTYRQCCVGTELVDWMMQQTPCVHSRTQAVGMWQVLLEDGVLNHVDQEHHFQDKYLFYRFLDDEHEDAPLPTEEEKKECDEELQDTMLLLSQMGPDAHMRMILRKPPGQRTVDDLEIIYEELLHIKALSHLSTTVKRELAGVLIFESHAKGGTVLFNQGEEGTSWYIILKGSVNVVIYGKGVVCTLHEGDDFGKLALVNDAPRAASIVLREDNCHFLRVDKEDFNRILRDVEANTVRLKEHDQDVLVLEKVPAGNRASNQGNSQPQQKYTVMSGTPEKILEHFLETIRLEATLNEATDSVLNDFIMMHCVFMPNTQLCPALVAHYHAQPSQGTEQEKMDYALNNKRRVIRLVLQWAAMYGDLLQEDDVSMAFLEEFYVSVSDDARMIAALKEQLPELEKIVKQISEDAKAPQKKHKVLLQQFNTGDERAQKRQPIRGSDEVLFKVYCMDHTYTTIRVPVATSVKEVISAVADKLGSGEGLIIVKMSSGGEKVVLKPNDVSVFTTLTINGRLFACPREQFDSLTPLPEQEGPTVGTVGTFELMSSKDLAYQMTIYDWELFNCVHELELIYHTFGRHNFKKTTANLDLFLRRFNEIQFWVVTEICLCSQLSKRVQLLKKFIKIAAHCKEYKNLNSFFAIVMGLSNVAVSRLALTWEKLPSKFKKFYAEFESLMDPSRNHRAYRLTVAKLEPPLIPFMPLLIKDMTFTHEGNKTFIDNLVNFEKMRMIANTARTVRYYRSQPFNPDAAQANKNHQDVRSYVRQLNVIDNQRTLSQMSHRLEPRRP
row,SMILES,Potency
1,CC(=O)Oc1c2c(c3c(c1CC=C(C)C)O[C@@]14C(=CC5CC1C(C)(C)OC4(C/C=C(\C)C(=O)O)C5=O)C3=O)OC(C)(CCC=C(C)C)C=C2 (stereo not given in full),inactive
2,Oc1ccc2ccccc2c1-c1sc(Nc2ccccc2)n[n+]1-c1ccc(F)cc1,inactive
3,COc1ncc2nc(-c3ccccc3)c(=O)n(Cc3cccs3)c2n1,inactive
4,Cc1ccccc1-c1ccc2ncnc(N3CCOCC3)c2c1,inactive
5,COc1cc(C)c2c(=O)cc(-c3ccccc3)oc2c1,inactive
6,COc1ccc(C2OCC3(COC(C)=O)C(C)C=C(C)C2C3C)cc1 (stereo not given),inactive

# Biological target: Rap guanine nucleotide exchange factor 4 (Homo sapiens) (UniProt Q8WZA2)
# Assay: Confirmatory qHTS for antagonist of cAMP-regulated guanine nucleotide exchange factor 4 (EPAC2) (AID 1645885); note: nearly all actives have a fitted effect of over 25% in size; note: potency is the fitted concentration of half-maximal effect
# Details: EPAC2 Rap1B-BODIPY-GDP exchange fluorescence, biochemical; series mostly up to 12.7 µM
SMILES,Potency,outcome
CCOc1cc(CNc2ccc(O)cc2)ccc1OCc1ccc(Cl)cc1,inactive,
COc1ccc(Br)cc1CN(C)CC(=O)Nc1c(Cl)cccc1Cl,13.5 µM (active),
O=C(CCn1c(=O)oc2ccccc21)N(Cc1ccccc1)c1ccccc1,inactive,
CCCCN(CCCC)c1ccc(/C=C/c2ccnc3ccccc23)cc1,inactive,
O=C1CCC(C(=O)Nc2ccccc2N2CCCC2)=NN1,inactive,
CN(C)c1ccc(/C=C/c2c3c(nc4ccccc24)CCCC3)cc1,inactive,
COc1ccc([N+](=O)[O-])cc1-c1nc2ccccc2nc1-c1ccccc1,0.0301 µM (active),
CN(C)c1ccc(/C=C/c2sc3ccccc3[n+]2CCCCBr)cc1,inactive,
Cc1onc(-c2ccc3c(c2)OCO3)c1-c1ccc2[nH]ccc2c1,inactive,
COCc1ccccc1C1=CC(=O)C[C@H](c2ccc(F)cc2)C1,inactive,
O=C(NCc1ccccc1F)c1ccc(CN2CC(=O)N3CCCCC3C2=O)cc1 (stereo not given),inactive,
O=C1CSC(c2ccc(Cl)cc2Cl)N1c1ccccn1 (stereo not given),inactive,
COc1ccc(C(=O)c2oc3ccccc3c2NC(=O)c2cc(=O)c3ccc(C)cc3o2)cc1Cl,,inactive [at 12.7 µM]
Cc1ccccc1SCC(=O)Nc1cc(C(F)(F)F)ccc1N1CCOCC1,2.39 µM (active),
Cc1ccc(CNc2cc(C)nc3nc(-c4ccc(C)cc4)nn23)cc1,inactive,
CC(=O)c1cccc(NC2c3ccccc3C(=O)N2Cc2ccc3c(c2)OCO3)c1 (stereo not given),inactive,
Nc1ncnc2c1nc(Sc1ccc(Cl)cc1)n2[C@@H]1O[C@@H]2COP(=O)(O)O[C@H]2[C@H]1O,0.675 µM (active),

SMILES,Potency,outcome
OCCCCC#Cc1c(-c2ccsc2)sc2ccccc12,inactive,
CCOc1cc(-c2ccc(OC(=O)c3ccc(OC)cc3)c(OC)c2)cc(=O)c2c(C)oc(C)c12,inactive,
C=Nc1ccc(/C=C/c2ccnc3ccccc23)cc1,inactive,
COc1ccc(-c2nc3ccccc3n2Cc2ccccc2)cc1,inactive,
Cc1nc2c(C(=O)NCCc3ccccc3)c[nH]n2c(=O)c1Cc1ccc(F)cc1Cl,inactive,
CCOc1ccccc1N1CCN(C(=O)c2cc3c(s2)CCC3)CC1,inactive,
CCCCN(CCC#N)c1ccc(/C=C/c2ccnc3ccccc23)cc1,inactive,
COc1ccc(NC(=O)CN(C)C(=O)c2cn(-c3ccccc3)nc2-c2cccnc2)cc1,inactive,
CSc1ccc(S(=O)(=O)NCC(=O)OCC(=O)N(C)Cc2ccccc2)cc1[N+](=O)[O-],inactive,
COCCOC(=O)c1c(-c2ccccc2)c(-c2ccccc2)nn(C)c1=O,inactive,
Cc1ccc(C)c(NC(=O)N2CCN3CCCCC3C2)c1 (stereo not given),inactive,
COc1cc(NC(=O)CCNC(=O)Cn2ccc3ccccc3c2=O)cc(OC)c1OC,inactive,
Cc1oc2cc(Br)c(O)c(Br)c2c1C(=O)c1ccccc1,inactive,
COc1ccc(-n2c(O)c(/C=N/NS(=O)(=O)c3cc(C)ccc3C)c3ccccc3c2=O)cc1OC,33.8 µM (active),
O=C(O)CSCC(=O)N(Cc1ccccc1)c1nc(-c2ccccc2)c(-c2ccccc2)s1,67.5 µM (active),
CC(=O)c1ccccc1NC(=O)COC(=O)CSCC(=O)Nc1cc(C)on1,inactive,
COc1ccc(C(=S)N2CCOCC2)cc1OC(=O)c1ccccc1Cl,inactive,

# Biological target: Rap guanine nucleotide exchange factor 3 (Homo sapiens) (UniProt O95398)
# Assay: Counterscreen qHTS for antagonist of cAMP-regulated guanine nucleotide exchange factor 3 (EPAC1) (AID 1645888);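 note: fluorescence loss as bound BODIPY-GDP is released from Rap1B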
# Details: Rap1B-BODIPY-GDP nucleotide exchange, fluorescence; series mostly up to 154 µM
# Procedure, shortened: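 Rap1B–BODIPY-GDP (250 nM) with 50 uM GDP; compounds pin-transferred to 9.74 nM–152 uM final (activator) or from 7.32 nM upwards (inhibitor). Fluorescence Ex/Em 480/540 nm read at 5 and 30 min, then after adding cAMP or buffer, at room temperature.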
# Rap guanine nucleotide exchange factor 3 (Homo sapiens), sequence (O95398 whole entry, looked up): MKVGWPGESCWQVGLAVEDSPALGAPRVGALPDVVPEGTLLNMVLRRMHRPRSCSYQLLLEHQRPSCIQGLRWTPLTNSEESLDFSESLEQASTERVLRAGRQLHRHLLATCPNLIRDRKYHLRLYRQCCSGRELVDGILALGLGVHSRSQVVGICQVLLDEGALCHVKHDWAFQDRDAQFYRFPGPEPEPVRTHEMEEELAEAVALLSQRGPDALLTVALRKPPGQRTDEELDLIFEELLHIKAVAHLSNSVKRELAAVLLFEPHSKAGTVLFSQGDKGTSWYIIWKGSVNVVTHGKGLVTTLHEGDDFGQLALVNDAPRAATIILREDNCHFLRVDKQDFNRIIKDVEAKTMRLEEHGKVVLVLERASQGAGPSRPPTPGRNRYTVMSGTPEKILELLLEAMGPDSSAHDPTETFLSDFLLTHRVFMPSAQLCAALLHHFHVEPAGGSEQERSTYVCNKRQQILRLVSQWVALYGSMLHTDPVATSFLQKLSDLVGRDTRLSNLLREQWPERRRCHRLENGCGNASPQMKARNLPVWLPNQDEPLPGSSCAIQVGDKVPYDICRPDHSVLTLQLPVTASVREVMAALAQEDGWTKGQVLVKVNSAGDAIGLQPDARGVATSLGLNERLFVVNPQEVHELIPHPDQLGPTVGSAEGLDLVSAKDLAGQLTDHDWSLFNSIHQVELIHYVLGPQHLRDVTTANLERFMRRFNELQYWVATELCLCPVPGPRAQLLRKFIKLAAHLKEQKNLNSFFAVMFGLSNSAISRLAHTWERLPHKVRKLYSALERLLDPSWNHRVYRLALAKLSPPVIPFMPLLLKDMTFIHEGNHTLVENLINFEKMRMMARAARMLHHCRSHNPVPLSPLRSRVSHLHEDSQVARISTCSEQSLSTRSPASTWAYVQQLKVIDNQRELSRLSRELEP
row,SMILES,Potency
1,CCOc1cc(CNc2ccc(O)cc2)ccc1OCc1ccc(Cl)cc1,inactive
2,COc1ccc(Br)cc1CN(C)CC(=O)Nc1c(Cl)cccc1Cl,inactive
3,O=C1CCC(C(=O)Nc2ccccc2N2CCCC2)=NN1,inactive
4,COc1ccc([N+](=O)[O-])cc1-c1nc2ccccc2nc1-c1ccccc1,inactive
5,COCc1ccccc1C1=CC(=O)C[C@H](c2ccc(F)cc2)C1,inactive
6,O=C(NCc1ccccc1F)c1ccc(CN2CC(=O)N3CCCCC3C2=O)cc1 (stereo not given),inactive
7,O=C1CSC(c2ccc(Cl)cc2Cl)N1c1ccccn1 (stereo not given),inactive
8,COc1ccc(C(=O)c2oc3ccccc3c2NC(=O)c2cc(=O)c3ccc(C)cc3o2)cc1Cl,inactive
9,Cc1ccccc1SCC(=O)Nc1cc(C(F)(F)F)ccc1N1CCOCC1,inactive
10,Cc1ccc(CNc2cc(C)nc3nc(-c4ccc(C)cc4)nn23)cc1,inactive
11,CC(=O)c1cccc(NC2c3ccccc3C(=O)N2Cc2ccc3c(c2)OCO3)c1 (stereo not given),inactive
12,Nc1ncnc2c1nc(Sc1ccc(Cl)cc1)n2[C@@H]1O[C@@H]2COP(=O)(O)O[C@H]2[C@H]1O,inactive
13,OCCCCC#Cc1c(-c2ccsc2)sc2ccccc12,inactive
14,CCOc1cc(-c2ccc(OC(=O)c3ccc(OC)cc3)c(OC)c2)cc(=O)c2c(C)oc(C)c12,inactive
15,COc1ccc(-c2nc3ccccc3n2Cc2ccccc2)cc1,inactive
16,Cc1nc2c(C(=O)NCCc3ccccc3)c[nH]n2c(=O)c1Cc1ccc(F)cc1Cl,inactive
17,CCOc1ccccc1N1CCN(C(=O)c2cc3c(s2)CCC3)CC1,inactive
18,COc1ccc(NC(=O)CN(C)C(=O)c2cn(-c3ccccc3)nc2-c2cccnc2)cc1,inactive
19,COCCOC(=O)c1c(-c2ccccc2)c(-c2ccccc2)nn(C)c1=O,inactive
20,Cc1ccc(C)c(NC(=O)N2CCN3CCCCC3C2)c1 (stereo not given),inactive
21,COc1cc(NC(=O)CCNC(=O)Cn2ccc3ccccc3c2=O)cc(OC)c1OC,inactive
22,Cc1oc2cc(Br)c(O)c(Br)c2c1C(=O)c1ccccc1,inactive
23,COc1ccc(-n2c(O)c(/C=N/NS(=O)(=O)c3cc(C)ccc3C)c3ccccc3c2=O)cc1OC,inactive
24,O=C(O)CSCC(=O)N(Cc1ccccc1)c1nc(-c2ccccc2)c(-c2ccccc2)s1,inactive
25,CC(=O)c1ccccc1NC(=O)COC(=O)CSCC(=O)Nc1cc(C)on1,inactive
